Experimental data as given in the supplement of paper PMC11732987, “Enantioselective OTUD7B fragment discovery through chemoproteomics screening and high-throughput optimisation” (Communications Chemistry, 2025).

How the values were obtained:
Assay in all cases: log2 ratio of Biotin-Ahx-Ub-VS probe labelling (fragment/DMSO); higher = less target engagement (more negative = stronger competition), active = hit call of the paper (q ≤ 0.05, log2 ratio ≤ -1)
Settings in all cases: compound concentration: 200 uM; treatment time: 3 h
USP34 = USP34 (UniProt Q70CQ2)
Sequence of USP34 (Q70CQ2 whole entry, the tested form may be a part): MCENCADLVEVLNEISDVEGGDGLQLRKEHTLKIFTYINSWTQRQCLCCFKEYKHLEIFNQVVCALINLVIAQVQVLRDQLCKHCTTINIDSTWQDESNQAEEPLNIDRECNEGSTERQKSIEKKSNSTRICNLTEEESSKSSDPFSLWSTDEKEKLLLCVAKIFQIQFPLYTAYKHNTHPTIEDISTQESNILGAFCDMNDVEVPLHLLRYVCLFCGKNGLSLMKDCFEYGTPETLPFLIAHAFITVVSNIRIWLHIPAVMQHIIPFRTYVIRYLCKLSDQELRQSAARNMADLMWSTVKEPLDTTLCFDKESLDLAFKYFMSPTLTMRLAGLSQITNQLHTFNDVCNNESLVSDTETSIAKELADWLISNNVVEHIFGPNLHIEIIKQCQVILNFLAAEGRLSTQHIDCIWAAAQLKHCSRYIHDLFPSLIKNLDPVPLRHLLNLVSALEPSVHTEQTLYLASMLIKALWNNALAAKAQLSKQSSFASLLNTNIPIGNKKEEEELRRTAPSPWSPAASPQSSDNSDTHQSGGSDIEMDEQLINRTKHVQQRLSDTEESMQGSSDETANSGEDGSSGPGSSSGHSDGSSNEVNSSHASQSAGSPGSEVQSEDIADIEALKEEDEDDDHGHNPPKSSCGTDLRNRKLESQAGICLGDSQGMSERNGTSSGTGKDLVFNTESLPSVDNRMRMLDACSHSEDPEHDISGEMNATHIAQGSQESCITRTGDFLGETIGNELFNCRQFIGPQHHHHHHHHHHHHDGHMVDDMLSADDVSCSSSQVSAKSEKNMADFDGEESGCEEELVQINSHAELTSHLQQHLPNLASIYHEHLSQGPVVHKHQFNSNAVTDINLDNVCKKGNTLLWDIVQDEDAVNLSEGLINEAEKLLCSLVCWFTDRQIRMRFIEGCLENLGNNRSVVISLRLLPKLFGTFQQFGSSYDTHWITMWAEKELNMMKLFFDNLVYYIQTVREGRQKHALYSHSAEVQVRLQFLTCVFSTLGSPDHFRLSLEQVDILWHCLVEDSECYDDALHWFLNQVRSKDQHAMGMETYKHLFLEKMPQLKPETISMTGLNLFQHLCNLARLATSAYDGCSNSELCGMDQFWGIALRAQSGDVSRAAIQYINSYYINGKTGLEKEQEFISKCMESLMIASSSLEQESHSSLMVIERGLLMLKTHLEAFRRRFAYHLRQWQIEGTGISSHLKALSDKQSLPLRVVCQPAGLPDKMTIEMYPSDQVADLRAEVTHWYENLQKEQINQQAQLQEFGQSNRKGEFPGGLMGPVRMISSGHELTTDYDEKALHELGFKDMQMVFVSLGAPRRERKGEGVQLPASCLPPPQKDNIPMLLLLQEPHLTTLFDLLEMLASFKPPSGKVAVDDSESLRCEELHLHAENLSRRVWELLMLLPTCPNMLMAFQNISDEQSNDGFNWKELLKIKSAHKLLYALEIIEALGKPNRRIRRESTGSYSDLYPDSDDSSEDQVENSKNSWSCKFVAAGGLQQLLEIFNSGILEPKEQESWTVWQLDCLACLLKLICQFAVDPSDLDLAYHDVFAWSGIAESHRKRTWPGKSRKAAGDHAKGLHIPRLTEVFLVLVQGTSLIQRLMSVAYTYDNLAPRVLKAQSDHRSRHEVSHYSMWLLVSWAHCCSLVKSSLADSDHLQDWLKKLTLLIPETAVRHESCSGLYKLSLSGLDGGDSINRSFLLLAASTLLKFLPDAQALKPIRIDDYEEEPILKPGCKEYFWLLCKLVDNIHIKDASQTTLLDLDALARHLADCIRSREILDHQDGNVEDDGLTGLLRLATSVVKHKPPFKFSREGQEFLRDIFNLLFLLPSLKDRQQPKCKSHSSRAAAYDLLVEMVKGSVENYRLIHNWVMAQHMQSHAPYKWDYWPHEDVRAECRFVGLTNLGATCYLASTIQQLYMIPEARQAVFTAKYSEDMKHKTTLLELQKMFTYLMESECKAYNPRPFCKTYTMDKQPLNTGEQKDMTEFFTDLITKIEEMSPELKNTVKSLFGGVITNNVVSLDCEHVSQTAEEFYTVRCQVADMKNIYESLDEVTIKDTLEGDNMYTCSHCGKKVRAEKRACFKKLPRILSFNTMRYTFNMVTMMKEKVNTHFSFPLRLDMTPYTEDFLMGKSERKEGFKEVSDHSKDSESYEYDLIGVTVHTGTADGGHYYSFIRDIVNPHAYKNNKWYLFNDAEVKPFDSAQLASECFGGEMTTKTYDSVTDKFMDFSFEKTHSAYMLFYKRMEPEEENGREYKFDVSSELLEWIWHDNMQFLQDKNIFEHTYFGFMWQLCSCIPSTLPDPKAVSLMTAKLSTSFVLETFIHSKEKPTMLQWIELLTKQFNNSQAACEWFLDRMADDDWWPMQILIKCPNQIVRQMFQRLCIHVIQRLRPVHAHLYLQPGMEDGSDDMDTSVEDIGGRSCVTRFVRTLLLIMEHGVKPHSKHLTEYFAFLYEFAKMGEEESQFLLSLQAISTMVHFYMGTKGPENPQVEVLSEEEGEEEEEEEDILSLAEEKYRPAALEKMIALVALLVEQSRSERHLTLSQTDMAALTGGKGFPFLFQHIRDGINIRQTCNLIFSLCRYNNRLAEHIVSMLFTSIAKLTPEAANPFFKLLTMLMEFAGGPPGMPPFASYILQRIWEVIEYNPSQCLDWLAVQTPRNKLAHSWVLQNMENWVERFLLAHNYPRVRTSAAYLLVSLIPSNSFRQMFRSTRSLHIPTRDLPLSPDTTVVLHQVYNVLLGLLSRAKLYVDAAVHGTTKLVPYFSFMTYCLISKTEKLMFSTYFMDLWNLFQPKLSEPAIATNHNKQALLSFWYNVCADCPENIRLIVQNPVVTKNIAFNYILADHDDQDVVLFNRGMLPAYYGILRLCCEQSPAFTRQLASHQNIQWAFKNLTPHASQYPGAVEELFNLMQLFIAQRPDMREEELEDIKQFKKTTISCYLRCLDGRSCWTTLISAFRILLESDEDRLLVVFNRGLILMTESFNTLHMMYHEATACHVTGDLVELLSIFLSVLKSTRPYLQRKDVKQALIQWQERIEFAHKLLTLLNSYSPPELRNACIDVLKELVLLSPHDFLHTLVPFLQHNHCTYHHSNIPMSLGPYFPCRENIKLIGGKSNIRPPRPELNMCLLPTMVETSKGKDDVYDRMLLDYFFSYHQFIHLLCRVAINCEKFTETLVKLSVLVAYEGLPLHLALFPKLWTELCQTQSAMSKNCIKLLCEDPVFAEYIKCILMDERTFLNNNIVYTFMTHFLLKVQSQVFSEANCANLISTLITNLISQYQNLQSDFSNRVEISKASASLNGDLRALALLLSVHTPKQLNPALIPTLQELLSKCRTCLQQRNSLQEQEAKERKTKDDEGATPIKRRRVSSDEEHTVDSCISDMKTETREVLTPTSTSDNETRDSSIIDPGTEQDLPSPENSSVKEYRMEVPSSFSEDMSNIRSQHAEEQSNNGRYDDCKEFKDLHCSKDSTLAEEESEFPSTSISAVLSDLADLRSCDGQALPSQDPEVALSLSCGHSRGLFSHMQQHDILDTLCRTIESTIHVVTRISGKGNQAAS
Outline: (§1)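 Fragment (200 µM) or vehicle was incubated for 3 h with triplicate HEK293T lysate samples of 495 µg, which were then treated with Biotin-Ahx-Ub-VS at 0.5 µM final for 1 h. Labelled DUBs were enriched on NeutrAvidin, digested with LysC and trypsin, and analysed by diaPASEF LC-MS/MS. Values are average log2 fragment/vehicle ratios from an unpaired t-test on global-median-normalised Spectronaut label-free quantities, using proteins with ≥2 unique peptides.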

USP36 = target: T1, USP36 (UniProt Q9P275)
T1 sequence (whole entry): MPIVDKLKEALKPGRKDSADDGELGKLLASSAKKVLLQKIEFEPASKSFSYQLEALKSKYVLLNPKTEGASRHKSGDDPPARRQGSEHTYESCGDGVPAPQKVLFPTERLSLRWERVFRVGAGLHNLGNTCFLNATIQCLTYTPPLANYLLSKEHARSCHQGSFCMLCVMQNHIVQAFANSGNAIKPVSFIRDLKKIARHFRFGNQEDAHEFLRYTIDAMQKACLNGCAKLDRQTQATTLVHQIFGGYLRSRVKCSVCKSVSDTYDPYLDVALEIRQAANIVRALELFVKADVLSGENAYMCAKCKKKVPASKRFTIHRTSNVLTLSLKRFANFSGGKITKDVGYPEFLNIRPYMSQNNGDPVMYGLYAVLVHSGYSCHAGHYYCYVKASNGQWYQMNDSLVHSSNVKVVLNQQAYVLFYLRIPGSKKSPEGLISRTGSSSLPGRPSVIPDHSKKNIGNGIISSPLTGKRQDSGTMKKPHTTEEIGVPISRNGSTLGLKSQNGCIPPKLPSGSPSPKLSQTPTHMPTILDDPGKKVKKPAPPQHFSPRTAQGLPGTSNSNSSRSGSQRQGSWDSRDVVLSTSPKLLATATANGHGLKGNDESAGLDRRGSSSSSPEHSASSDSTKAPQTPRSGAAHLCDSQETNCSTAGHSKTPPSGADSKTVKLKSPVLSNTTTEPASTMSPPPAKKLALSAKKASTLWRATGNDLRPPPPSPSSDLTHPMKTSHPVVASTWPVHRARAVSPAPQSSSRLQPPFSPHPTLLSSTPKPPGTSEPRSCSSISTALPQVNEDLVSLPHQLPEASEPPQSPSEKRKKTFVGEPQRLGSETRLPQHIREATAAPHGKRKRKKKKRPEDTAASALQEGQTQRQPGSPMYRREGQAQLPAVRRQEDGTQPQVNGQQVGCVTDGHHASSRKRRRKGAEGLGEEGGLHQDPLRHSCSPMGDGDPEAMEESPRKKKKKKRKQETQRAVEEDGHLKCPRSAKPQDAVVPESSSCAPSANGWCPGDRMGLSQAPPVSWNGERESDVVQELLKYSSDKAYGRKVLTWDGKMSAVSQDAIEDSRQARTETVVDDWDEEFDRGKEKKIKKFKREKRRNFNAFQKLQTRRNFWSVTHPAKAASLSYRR
Outline: as §1

USP38 = target: T2, USP38 (UniProt Q8NB14)
T2 sequence (whole entry): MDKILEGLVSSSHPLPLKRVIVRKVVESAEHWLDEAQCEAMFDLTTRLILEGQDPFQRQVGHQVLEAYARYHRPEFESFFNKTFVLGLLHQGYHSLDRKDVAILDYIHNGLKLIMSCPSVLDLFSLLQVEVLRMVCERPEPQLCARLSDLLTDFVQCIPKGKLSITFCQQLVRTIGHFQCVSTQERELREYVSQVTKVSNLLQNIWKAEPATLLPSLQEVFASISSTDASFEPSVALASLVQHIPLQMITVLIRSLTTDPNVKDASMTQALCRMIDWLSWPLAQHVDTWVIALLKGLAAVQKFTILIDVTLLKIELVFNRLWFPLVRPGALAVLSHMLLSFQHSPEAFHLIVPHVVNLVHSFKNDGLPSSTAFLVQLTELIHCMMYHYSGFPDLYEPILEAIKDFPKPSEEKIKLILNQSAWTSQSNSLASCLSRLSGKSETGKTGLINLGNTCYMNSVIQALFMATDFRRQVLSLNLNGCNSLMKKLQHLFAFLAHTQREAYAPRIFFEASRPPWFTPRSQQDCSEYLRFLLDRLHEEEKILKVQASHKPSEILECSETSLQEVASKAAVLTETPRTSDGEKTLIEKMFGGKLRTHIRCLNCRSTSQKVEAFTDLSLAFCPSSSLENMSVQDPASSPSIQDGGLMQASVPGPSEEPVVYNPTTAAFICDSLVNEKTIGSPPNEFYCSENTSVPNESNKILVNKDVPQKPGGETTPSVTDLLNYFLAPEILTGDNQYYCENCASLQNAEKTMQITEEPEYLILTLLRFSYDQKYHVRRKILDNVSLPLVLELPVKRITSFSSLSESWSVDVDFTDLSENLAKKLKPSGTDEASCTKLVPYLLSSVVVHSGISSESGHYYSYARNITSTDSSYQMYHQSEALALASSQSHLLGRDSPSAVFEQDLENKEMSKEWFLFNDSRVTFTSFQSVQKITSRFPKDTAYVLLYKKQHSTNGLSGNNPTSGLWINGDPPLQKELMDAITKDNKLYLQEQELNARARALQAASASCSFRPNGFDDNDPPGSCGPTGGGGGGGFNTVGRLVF
Outline: as §1

USP39 = target: T3, USP39 (UniProt Q53GS9)
T3 sequence (whole entry): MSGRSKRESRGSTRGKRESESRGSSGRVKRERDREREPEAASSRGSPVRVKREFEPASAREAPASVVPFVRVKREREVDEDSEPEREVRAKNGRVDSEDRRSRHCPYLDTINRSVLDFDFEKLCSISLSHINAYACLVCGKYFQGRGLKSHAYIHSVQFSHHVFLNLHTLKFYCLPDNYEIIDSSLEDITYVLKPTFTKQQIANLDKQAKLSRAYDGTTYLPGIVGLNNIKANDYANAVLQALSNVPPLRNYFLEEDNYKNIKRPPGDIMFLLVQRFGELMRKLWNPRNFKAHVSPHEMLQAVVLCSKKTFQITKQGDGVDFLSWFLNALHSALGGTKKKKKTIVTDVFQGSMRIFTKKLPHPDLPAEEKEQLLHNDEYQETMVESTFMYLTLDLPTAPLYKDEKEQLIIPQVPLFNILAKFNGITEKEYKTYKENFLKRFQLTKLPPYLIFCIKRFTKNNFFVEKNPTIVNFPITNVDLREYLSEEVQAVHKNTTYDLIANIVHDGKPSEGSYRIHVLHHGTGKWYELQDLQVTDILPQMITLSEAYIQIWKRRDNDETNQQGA
Outline: as §1

USP4 = target: T4, USP4 (UniProt Q13107)
T4 sequence (whole entry): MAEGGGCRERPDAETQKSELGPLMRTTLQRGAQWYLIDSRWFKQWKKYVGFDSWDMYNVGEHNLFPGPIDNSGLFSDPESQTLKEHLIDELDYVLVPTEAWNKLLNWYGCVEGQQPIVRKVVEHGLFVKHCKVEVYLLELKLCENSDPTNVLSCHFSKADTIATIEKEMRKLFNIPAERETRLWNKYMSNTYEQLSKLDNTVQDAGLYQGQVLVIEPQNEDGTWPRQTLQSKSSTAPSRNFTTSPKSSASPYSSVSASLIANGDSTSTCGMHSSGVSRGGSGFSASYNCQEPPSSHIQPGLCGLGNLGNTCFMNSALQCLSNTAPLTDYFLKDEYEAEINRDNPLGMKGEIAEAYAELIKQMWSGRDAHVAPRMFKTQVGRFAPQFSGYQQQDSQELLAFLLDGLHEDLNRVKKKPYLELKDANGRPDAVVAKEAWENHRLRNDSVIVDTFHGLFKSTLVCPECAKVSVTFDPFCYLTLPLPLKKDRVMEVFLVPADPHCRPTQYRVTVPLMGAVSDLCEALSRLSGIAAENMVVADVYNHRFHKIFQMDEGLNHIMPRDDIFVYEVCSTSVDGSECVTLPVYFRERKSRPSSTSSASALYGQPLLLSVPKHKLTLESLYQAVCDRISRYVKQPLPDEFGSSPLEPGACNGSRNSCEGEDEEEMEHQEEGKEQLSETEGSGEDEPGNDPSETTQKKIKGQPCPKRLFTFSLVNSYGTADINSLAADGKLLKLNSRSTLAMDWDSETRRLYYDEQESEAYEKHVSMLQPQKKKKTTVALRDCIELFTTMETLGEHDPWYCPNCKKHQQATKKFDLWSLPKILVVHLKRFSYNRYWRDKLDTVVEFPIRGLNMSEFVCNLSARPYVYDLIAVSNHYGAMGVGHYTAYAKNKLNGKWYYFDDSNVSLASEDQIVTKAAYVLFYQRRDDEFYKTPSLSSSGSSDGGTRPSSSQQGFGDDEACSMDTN
Outline: as §1

Measured: log2 ratio of Biotin-Ahx-Ub-VS probe labelling

O=C(CCl)NCc1cccc(F)c1
inactive: USP34 -0.0351 | USP36 -0.312 | USP38 0.0703 | USP39 -0.114 | USP4 -0.0159
